# Activity calls are given as the source filed them. The calls were made as follows: active = hit-call score of the fitted dose curve at least 0.9, where 1 is the maximum; inactive = score below 0.9.
# Molecular target: Paired box protein Pax-6 (Homo sapiens) (UniProt P26367)
# Test: ATG_Pax6_CIS: Attagene CIS-FACTORIAL HepG2 Assay for human Paired Box 6 (PAX6) (AID 2282956)
# Settings: HepG2 CIS-FACTORIAL PAX6 reporter transcription, RNA readout; actives raise or lower the signal
# How it was run: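 HepG2 cells transiently transfected with cis-promoter-driven multiplexed reporter units sensing endogenous transcription factor activity; 24 h chemical exposure. Reporter mRNA quantified by RT-PCR, 6-FAM labelling, HpaI digestion and capillary electrophoresis; bidirectional fit versus DMSO baseline.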
# Chain of Paired box protein Pax-6 (Homo sapiens) (P26367 whole entry, looked up): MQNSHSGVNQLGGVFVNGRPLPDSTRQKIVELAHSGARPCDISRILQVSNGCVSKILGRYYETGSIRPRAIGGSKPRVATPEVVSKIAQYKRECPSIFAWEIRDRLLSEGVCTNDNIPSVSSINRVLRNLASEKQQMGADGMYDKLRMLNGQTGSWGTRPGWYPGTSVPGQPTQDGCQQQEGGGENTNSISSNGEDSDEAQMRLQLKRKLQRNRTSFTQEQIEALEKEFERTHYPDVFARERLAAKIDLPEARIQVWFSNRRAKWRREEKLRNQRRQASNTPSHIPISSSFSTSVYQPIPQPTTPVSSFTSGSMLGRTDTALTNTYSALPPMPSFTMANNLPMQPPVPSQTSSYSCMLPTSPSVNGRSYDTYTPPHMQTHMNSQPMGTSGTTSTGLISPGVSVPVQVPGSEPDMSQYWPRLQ
SMILES,outcome,AC50
Clc1cc(Cl)c(-c2c(Cl)c(Cl)cc(Cl)c2Cl)cc1Cl,inactive,
CCOC(=O)CN,inactive,
C=CCCCCCCCCCC,inactive,
COC(=O)C=C(C)CCC=C(C)C,inactive,
CCCCCCCCN1CCCC1=O,,144 µM (active)
CS(=O)(=O)c1ccc(Cl)cc1,inactive,
CC(C)CCOC(=O)c1ccccc1,inactive,
O=C(c1ccccc1)C(O)c1ccccc1 (configuration not stated),inactive,
CCCCCCCCCCCCCC(=O)OCC(O)CO (configuration not stated),inactive,
CCCCCCCCCCCCS(=O)(=O)Cl,inactive,
CCCCCCC(C)(C)S,inactive,
CCOc1ccc(NC(=O)CC(C)=O)cc1,inactive,
O=CCc1ccccc1,inactive,
O=P(O)(O)O,inactive,

# Test system: not listed separately
# Test: ATG_PXRE_CIS: Attagene CIS-FACTORIAL HepG2 Assay for human Pregnane X Receptor Element (PXRE) (AID 2282957)
# Settings: HepG2 Attagene CIS-FACTORIAL PXRE reporter, mRNA; actives raise or lower the signal
# How it was run: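 Transiently transfected HepG2 cells were dosed and incubated for 24 h. RNA was then isolated, DNase-treated, reverse-transcribed and reporter sequences amplified. Labeled, HpaI-digested fragments were quantified by capillary electrophoresis against DMSO.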
SMILES,outcome,AC50
O=C(O)c1cc(C(=O)O)cc([N+](=O)[O-])c1,inactive,
O=C(Nc1ccc([N+](=O)[O-])cc1)Nc1ccc([N+](=O)[O-])cc1 (tested in a mixture with another compound),inactive,
O=C1c2ccccc2C(=O)c2c(O)ccc(O)c21,,7.05 µM (active)
OCC#CCO,inactive,
Cc1ncc([N+](=O)[O-])n1CCO,inactive,
CCC1(c2ccccc2)C(=O)NCNC1=O,inactive,
OC[C@H]1O[C@@H](Oc2ccc(O)cc2)[C@H](O)[C@@H](O)[C@@H]1O,inactive,
COS(=O)(=O)O,inactive,
Cc1occc(=O)c1OC(=O)C(C)C,inactive,
CC1=NN(c2ccc(S(=O)(=O)O)cc2)C(=O)C1,inactive,
CC(C)NCC(O)COc1ccc(CC(N)=O)cc1 (configuration not stated),inactive,
CC(C)OCCO,inactive,
CN(C)C(=O)Nc1ccc(Oc2ccc(Cl)cc2)cc1,,26.7 µM (active)
